About 79,000 compounds went through this panel and 15% of them were active in at least one assay; those are over-represented in the sample as a whole. The source made the active and inactive calls. No stated cut-off is given here; in the data, active means growth inhibition above about 70%; inactive means the rest.
Legend:
[1] = NCI Yeast Anticancer Drug Screen. Data for the rad52 strain (AID 147);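 further: 0% = growth of vehicle-treated control cultures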; conditions: S. cerevisiae rad52 mutant growth inhibition, active compounds read high
Procedure, shortened: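 Growth of repair-deficient yeast cells was compared between compound-treated and vehicle-treated cultures to give percent inhibition.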

[2] = NCI Yeast Anticancer Drug Screen. Data for the wt1 strain (AID 149);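 further: 0% = growth of vehicle-treated wt1 cultures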; conditions: S. cerevisiae wt1 strain (SPY 50644) growth inhibition, active compounds read high
Procedure, shortened: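 Each compound is tested on wt1 yeast and the loss of growth versus vehicle gives the inhibition value.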

[3] = NCI Yeast Anticancer Drug Screen. Data for the rad50 strain (AID 155);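 further: 0% = growth of vehicle-only cultures of the same strain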; conditions: S. cerevisiae rad50 strain growth inhibition, active compounds read high
Procedure, shortened: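 Vehicle-treated cultures provide the reference for the growth inhibition reported for compound-exposed, repair-deficient yeast.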

[4] = NCI Yeast Anticancer Drug Screen. Data for the mec2-1 strain (AID 157); conditions: S. cerevisiae mec2-1 strain, active compounds read high
Procedure, shortened: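 Compounds were applied to mec2-1 yeast cells. Their growth was then compared with that of vehicle-treated cultures to give growth inhibition.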

[5] = NCI Yeast Anticancer Drug Screen. Data for the sgs1 mgt1 strain (AID 161);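 further: 0% = growth of cultures given vehicle only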; conditions: S. cerevisiae sgs1 mgt1 strain, active compounds read high
Procedure, shortened: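 Yeast cells carrying a defined DNA-repair defect were exposed to test compounds. Growth inhibition was measured relative to vehicle-treated controls.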

[6] = NCI Yeast Anticancer Drug Screen. Data for the CLN2oe strain (AID 163);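 further: 0% = growth of vehicle-only control cultures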; conditions: S. cerevisiae CLN2oe strain, active compounds read high
Procedure, shortened: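 Cells of an engineered yeast line with disturbed cell-cycle regulation are treated with compound. Inhibition of growth is then calculated relative to the vehicle-treated reference.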

[7] = NCI Yeast Anticancer Drug Screen. Data for the cln2 rad14 strain (AID 165);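 further: 0% = growth equal to vehicle treated cultures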; conditions: S. cerevisiae cln2 rad14 strain, active compounds read high
Procedure, shortened: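 Strain: cln2 rad14 yeast, altered in cell cycle control and DNA damage repair. Read-out: growth inhibition vs vehicle.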

[8] = NCI Yeast Anticancer Drug Screen. Data for the bub3 strain (AID 167); conditions: S. cerevisiae bub3 mutant strain, active compounds read high
Procedure, shortened: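 Mutant yeast screening strain plus compound; vehicle-treated cultures serve as the 0% inhibition reference.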

[9] = NCI Yeast Anticancer Drug Screen. Data for the wt2 strain (AID 169); conditions: S. cerevisiae wt2 strain growth inhibition, active compounds read high
Procedure, shortened: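 Growth of compound-treated yeast is measured and expressed as inhibition relative to vehicle-only controls.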

[10] = NCI Yeast Anticancer Drug Screen. Data for the mlh1 strain (AID 171);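 further: 0% = growth of vehicle-treated control cultures of the same strain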; conditions: S. cerevisiae mlh1 strain growth inhibition, active compounds read high
Procedure, shortened: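 Test agents were incubated with yeast bearing a defined DNA damage repair or cell cycle control alteration; values are growth inhibition normalised to vehicle-treated cultures.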

[11] = NCI Yeast Anticancer Drug Screen. Data for the sgs1 strain (AID 173);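 further: 0% = growth of vehicle-only control cultures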; conditions: S. cerevisiae sgs1 mutant, active compounds read high
Procedure, shortened: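 Strain with an altered DNA repair or cell cycle pathway exposed to compound. Growth then measured. Value = inhibition versus vehicle control.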

[12] = NCI Yeast Anticancer Drug Screen. Data for the mlh1 rad18 strain (AID 175); conditions: S. cerevisiae mlh1 rad18 strain growth inhibition, active compounds read high
Procedure, shortened: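 A repair-deficient yeast strain is exposed to test compound, and growth is scored relative to vehicle-treated controls.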

[13] = NCI Yeast Anticancer Drug Screen. Data for the rad18 strain (AID 177); conditions: S. cerevisiae rad18 mutant growth inhibition, active compounds read high
Procedure, shortened: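 DNA-repair-defective yeast; compound treatment; growth inhibition scored against vehicle.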

[14] = NCI Yeast Anticancer Drug Screen. Data for the rad14 strain (AID 159);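 further: 0% = growth of vehicle-treated control cultures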; conditions: S. cerevisiae rad14 strain growth inhibition, active compounds read high
Procedure, shortened: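 Inhibition of growth is reported for a repair-deficient yeast mutant following compound treatment, calculated relative to cultures that received vehicle.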

[15] = NCI Yeast Anticancer Drug Screen. Data for the rad50EPP+ strain (AID 151);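 further: 0% = growth of vehicle-treated control cultures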; conditions: S. cerevisiae rad50 mutant strain, active compounds read high
Procedure, shortened: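 Measured: growth inhibition of rad50EPP+ yeast. Reference: vehicle-treated controls. Screen uses strains with defined genetic alterations in DNA damage repair or cell cycle control.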

[16] = NCI Yeast Anticancer Drug Screen. Data for the mgt1 strain (AID 153); conditions: S. cerevisiae mgt1 mutant growth inhibition, active compounds read high
Procedure, shortened: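 Compounds were applied to mgt1 mutant yeast, and growth was then compared against vehicle-treated control cultures to give percent inhibition.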

[17] = at 5.0 µM (retest, dose inferred, filed as 0.5)
[18] = at 50.0 µM (retest, dose inferred, filed as 5.0)

Measured: growth inhibition

CCCCC(=O)c1c(O)nc2sccn2c1=O
active: [1]; at 33.0 µM 96% | [1]; at 100.0 µM 98% | [2]; at 33.0 µM 94% | [2]; at 100.0 µM 98% | [3]; at 11.0 µM 82% | [3]; at 33.0 µM 97% | [3]; [18] 85% | [3]; at 50.0 µM 85.4% | [3]; at 100.0 µM 98% | [4]; at 11.0 µM 82% | [4]; at 33.0 µM 97% | [4]; [18] 88% | [4]; at 50.0 µM 85.3% | [4]; at 100.0 µM 98% | [5]; at 50.0 µM 89.2% | [6]; at 33.0 µM 78% | [6]; at 100.0 µM 89% | [8]; at 33.0 µM 94% | [8]; [18] 92% | [8]; at 50.0 µM 87.2% | [8]; at 100.0 µM 96% | [9]; at 11.0 µM 86% | [9]; at 33.0 µM 98% | [9]; at 100.0 µM 99% | [10]; at 3.7 µM 74% | [10]; at 11.0 µM 95% | [10]; at 33.0 µM 97% | [10]; at 100.0 µM 98% | [11]; at 11.0 µM 92% | [11]; at 33.0 µM 97% | [11]; at 100.0 µM 98% | [12]; [18] 95% | [12]; at 50.0 µM 83.4% | [13]; at 11.0 µM 72% | [13]; at 33.0 µM 95% | [13]; at 100.0 µM 97%
inactive: [1]; at 1.2 µM 8% | [1]; at 3.7 µM 18% | [1]; at 11.0 µM 64% | [2]; at 1.2 µM 25% | [2]; at 3.7 µM 29% | [2]; at 11.0 µM 52% | [3]; at 1.2 µM 14% | [3]; at 3.7 µM 31% | [3]; [17] 30% | [4]; at 1.2 µM 22% | [4]; at 3.7 µM 17% | [4]; [17] 10% | [5]; [17] 5% | [5]; [18] 28% | [6]; at 1.2 µM 9% | [6]; at 3.7 µM 5% | [6]; at 11.0 µM 26% | [7]; [17] 22% | [7]; [18] 37% | [7]; at 50.0 µM 53% | [8]; at 1.2 µM 6% | [8]; at 3.7 µM 11% | [8]; [17] 47% | [8]; at 11.0 µM 62% | [9]; at 1.2 µM 7% | [9]; at 3.7 µM 19% | [10]; at 1.2 µM 27% | [11]; at 1.2 µM 33% | [11]; at 3.7 µM 55% | [12]; [17] 63% | [13]; at 1.2 µM 17% | [13]; at 3.7 µM 20%

CCOC(=O)C1=C(C)NC(C)=C(C(=O)OCC)C1c1ccc(C)cc1
inactive: [1]; at 1.2 µM 27% | [1]; at 3.7 µM 43% | [1]; at 11.0 µM 64% | [2]; at 1.2 µM 28% | [2]; at 3.7 µM 19% | [2]; at 11.0 µM 57% | [3]; at 1.2 µM 30% | [3]; at 3.7 µM 31% | [3]; [17] -24% | [3]; at 11.0 µM 59% | [3]; [18] 21% | [4]; at 1.2 µM 27% | [4]; at 3.7 µM -6% | [4]; [17] -24% | [4]; at 11.0 µM 39% | [4]; [18] 7% | [14]; at 1.2 µM 17% | [14]; at 3.7 µM 14% | [14]; at 11.0 µM 69% | [5]; [17] -20% | [6]; at 1.2 µM 26% | [6]; at 3.7 µM 13% | [6]; at 11.0 µM 33% | [7]; [17] -31% | [7]; [18] 29% | [8]; at 1.2 µM 61% | [8]; [17] -13% | [9]; at 1.2 µM 5% | [9]; at 3.7 µM 7% | [9]; at 11.0 µM 53% | [10]; at 1.2 µM 8% | [10]; at 3.7 µM 9% | [10]; at 11.0 µM 55% | [11]; at 1.2 µM 15% | [11]; at 3.7 µM 21% | [11]; at 11.0 µM 66% | [12]; [17] -37% | [13]; at 1.2 µM -2% | [13]; at 3.7 µM -2% | [13]; at 11.0 µM 20%
active: [1]; at 33.0 µM 97% | [1]; at 100.0 µM 95% | [2]; at 33.0 µM 97% | [2]; at 100.0 µM 96% | [3]; at 33.0 µM 96% | [3]; at 50.0 µM 88.7% | [3]; at 100.0 µM 96% | [4]; at 33.0 µM 97% | [4]; at 50.0 µM 91.5% | [4]; at 100.0 µM 95% | [14]; at 33.0 µM 96% | [14]; at 100.0 µM 93% | [5]; [18] 75% | [5]; at 50.0 µM 91.8% | [6]; at 33.0 µM 96% | [6]; at 100.0 µM 95% | [7]; at 50.0 µM 90% | [8]; at 3.7 µM 78% | [8]; at 11.0 µM 91% | [8]; at 33.0 µM 97% | [8]; [18] 90% | [8]; at 50.0 µM 91.3% | [8]; at 100.0 µM 95% | [9]; at 33.0 µM 96% | [9]; at 100.0 µM 96% | [10]; at 33.0 µM 96% | [10]; at 100.0 µM 95% | [11]; at 33.0 µM 98% | [11]; at 100.0 µM 96% | [12]; [18] 79% | [12]; at 50.0 µM 90.2% | [13]; at 33.0 µM 96% | [13]; at 100.0 µM 96%

O=C(NC(=S)Nc1ccccn1)c1ccccc1
active: [3]; [17] 97% | [3]; [18] 100% | [4]; [17] 100% | [4]; [18] 100% | [12]; [17] 100% | [12]; [18] 100%
inactive: [1]; at 1.2 µM -30% | [1]; at 3.7 µM -43% | [1]; at 11.0 µM -35% | [1]; at 33.0 µM -28% | [1]; at 100.0 µM -22% | [15]; at 1.2 µM -30% | [15]; at 3.7 µM -51% | [15]; at 11.0 µM -69% | [15]; at 33.0 µM -53% | [15]; at 100.0 µM 25% | [16]; at 1.2 µM -62% | [16]; at 3.7 µM -40% | [16]; at 11.0 µM -58% | [16]; at 33.0 µM -41% | [16]; at 100.0 µM -22% | [3]; at 1.2 µM -12% | [3]; at 3.7 µM -9% | [3]; at 11.0 µM -19% | [3]; at 33.0 µM -30% | [3]; at 50.0 µM 28.7% | [3]; at 100.0 µM -14% | [4]; at 1.2 µM -73% | [4]; at 3.7 µM -55% | [4]; at 11.0 µM -51% | [4]; at 33.0 µM -54% | [4]; at 50.0 µM 25.1% | [4]; at 100.0 µM -50% | [14]; at 1.2 µM -30% | [14]; at 3.7 µM -20% | [14]; at 11.0 µM -19% | [14]; at 33.0 µM -21% | [14]; at 100.0 µM -23% | [5]; [17] -21% | [5]; [18] 50% | [5]; at 50.0 µM 60.5% | [6]; at 1.2 µM -4% | [6]; at 3.7 µM -15% | [6]; at 11.0 µM -11% | [6]; at 33.0 µM -23% | [6]; at 100.0 µM -15% | [7]; [17] 36% | [7]; [18] 10% | [7]; at 50.0 µM -9.05% | [8]; at 1.2 µM -19% | [8]; at 3.7 µM -22% | [8]; [17] 13% | [8]; at 11.0 µM -13% | [8]; at 33.0 µM 5% | [8]; [18] 57% | [8]; at 50.0 µM 63% | [8]; at 100.0 µM 19% | [10]; at 1.2 µM -38% | [10]; at 3.7 µM -34% | [10]; at 11.0 µM -26% | [10]; at 33.0 µM -40% | [10]; at 100.0 µM -37% | [11]; at 1.2 µM -54% | [11]; at 3.7 µM -71% | [11]; at 11.0 µM -47% | [11]; at 33.0 µM -36% | [11]; at 100.0 µM -31% | [12]; at 50.0 µM 19.2% | [13]; at 1.2 µM -60% | [13]; at 3.7 µM -56% | [13]; at 11.0 µM -29% | [13]; at 33.0 µM -38% | [13]; at 100.0 µM -43%

Reference: PubChem BioAssay (NCI)
